An excerpt weighted towards active compounds, which were near 32% of everything screened.
CYP2C9 activ: CYP2C9 (human) activation. P11712. 1.4% of 96,000 active. recombinant CYP2C9, luciferin-H conversion, luminescence; stronger effect = higher value; factor 1 = untreated enzyme, 0 = blocked. activation factor at 5 µM. AID 1024;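 active = activation factor of 2 or more for CYP2C9 at a 5 µM dose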;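 also: 0 = sulfaphenazole-blocked wells and 1 = vehicle-only wells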
CYP2C19 activ: increases human CYP2C19 enzyme activity; AID 1025; 96,000 tested, under 10 active; recombinant CYP2C19, luciferin-H EGE luminescence; stronger effect = higher value; 0 = fully inhibited enzyme, 1 = untreated enzyme; activation factor at 5 µM; P33261;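 active = activation factor of at least 2 at 5 µM in the primary screen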;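 also: 0 = wells with 2.5 mM tranylcypromine and 1 = vehicle-only wells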
Target sequence (P33261 whole entry, looked up): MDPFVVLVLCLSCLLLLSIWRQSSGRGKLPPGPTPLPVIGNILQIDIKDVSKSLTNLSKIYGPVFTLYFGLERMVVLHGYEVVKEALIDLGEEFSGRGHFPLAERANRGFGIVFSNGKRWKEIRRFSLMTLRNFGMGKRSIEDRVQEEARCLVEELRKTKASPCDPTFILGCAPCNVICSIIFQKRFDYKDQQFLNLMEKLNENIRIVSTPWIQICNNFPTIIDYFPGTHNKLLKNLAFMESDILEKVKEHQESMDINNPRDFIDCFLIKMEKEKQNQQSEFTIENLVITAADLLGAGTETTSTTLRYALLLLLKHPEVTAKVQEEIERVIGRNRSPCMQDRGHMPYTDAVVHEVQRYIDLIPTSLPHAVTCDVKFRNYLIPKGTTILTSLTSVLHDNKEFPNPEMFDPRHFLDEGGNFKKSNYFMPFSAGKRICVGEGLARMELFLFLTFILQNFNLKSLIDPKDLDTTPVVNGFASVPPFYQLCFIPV
PostGolgi ctrl: growth of the yeast control strain, post-Golgi counter-screen | inhibition, % at 10 µM | efflux-deficient yeast background strain, growth absorbance A615, 16 h | 5% of 98,000 active | AID 738
CYP2C19 inhib: inhibitors of human CYP2C19; P33261; CYP2C19 Supersomes, luciferin-H EGE luminescence, 30 min; inhibition, % at 5 µM; 21% of 96,000 active;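 active = CYP2C19 inhibition above a set limit at 5 µM in the primary screen, cut at about 50% in these data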;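 also: plate controls were negative control wells for no effect and 2.5 mM tranylcypromine positive control for full effect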
CYP2C9 inhib: inhibitors of human CYP2C9; P11712; CYP2C9 Supersomes, luciferin-H conversion, luminescence; inhibition, % at 5 µM; 20% of 96,000 active; AID 777;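 active = blocking of liver enzyme CYP2C9 beyond about 50% at 5 µM, limit read from the data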
PostGolgi yeast: growth inhibition of a yeast mutant, post-Golgi transport screen | 0.9% of 98,000 active | post-Golgi transport phenotypic cell assay | inhibition, % at 10 µM;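 also: yeast cells grown in 1536-well plates; yeast grown about 18 h at 30C before absorbance read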
Numbers without * were called inactive; / = not tested or not shown. Rule as the data show it, unless noted: active = inhibition above about 30%; inactive = the rest.

SMILES	CYP2C9 activ	CYP2C19 activ	PostGolgi ctrl	CYP2C19 inhib	CYP2C9 inhib	PostGolgi yeast
O=C(Nc1cnn(Cc2ccc(Cl)cc2Cl)c1)c1cc(-c2cccs2)on1	1	1	-1	3	1	1
COC(=O)c1cc(CC(=O)c2ccc(O)cc2O)c(C)o1	0.5	0.1	7	94*	54*	-3
CC(C)=CC(=O)OCC(=O)Nc1ccc(F)cc1Cl	0.8	0.4	33*	63*	25	12
Cn1c(NC(=O)COc2ccccc2)cc(=O)n(C)c1=O	0.9	0.9	9	12	6	-4
N#Cc1c(NCCCO)nc(-c2ccccc2)c2c1CCCC2	0	0.1	47*	93*	97*	9
COc1ccccc1-c1cn(S(=O)(=O)c2ccc(F)cc2)nc1N	0.1	0	7	97*	86*	0
CSc1nc2ccc(S(=O)(=O)N(C)C)cc2s1	0.7	0.1	15	86*	31	-5
CCOc1ccc(Oc2nc(Nc3ccc(C)cc3)nc(N(C)C)n2)nn1	1	1.1	3	-7	-2	5
CN(C(=S)NC1=CCS(=O)(=O)C1)C1CCCCC1	1	0.8	10	21	0	0
Cc1ccc(CN(c2ccc(C(=O)Nc3cccnc3)cc2)S(C)(=O)=O)cc1	0.3	0.1	7	91*	74*	-7
CCCOc1ccc(S(=O)(=O)NCCN2CCOCC2)c2ccccc12	0.6	0	5	99*	44	4
CC(C)COc1ccc(C(=O)CCN2CCCCC2)cc1	0.9	0.8	44*	15	8	-4
COCCCNC(=O)c1cccc(C(=O)NCCCOC)c1	1.1	1	41*	3	-12	-2
CCS(=O)(=O)Nc1ccc2c(c1)N(C(C)=O)c1ccccc1CC2	0.3	0.7	18	25	70*	4
CC(=O)Oc1ccc(C(=O)Nc2nnc(C)s2)cc1	1	0.9	2	14	-2	30*
CC(C)OC(=O)c1c2nc3ccccc3nc2n2c1[nH]c(=O)c1ccccc12	0.9	1.1	71*	-7	15	34*
Cc1cc(C)c(CSc2ncc(-c3ccc([N+](=O)[O-])cc3)[nH]2)c(C)c1	0.3	0.7	49*	34	65*	5
COc1ccc2[nH]c(C)c(CN3CCC(C)CC3)c(=O)c2c1	1.1	1.2	-3	-15	-11	14
CCn1c(CSc2nc3ccccc3s2)nnc1SCC(=O)NCC(=O)OC	0.8	0.8	6	25	25	0
CC(=O)c1ccc(NC(=O)c2ccc3nc(-c4ccco4)c(-c4ccco4)nc3c2)cc1	0.7	0.9	-3	6	27	-1
Cc1cc(C)nc(N2CCN(CC(=O)NCc3ccccc3)CC2)n1	1	1.1	13	-9	-4	-2
COc1ccccc1-c1cc2nc(C)c(CCC(=O)NC(C)CCc3ccco3)c(C)n2n1 (configuration not stated)	0.1	0.1	37*	90*	89*	2
O=C(NCCn1ccc2ccccc21)c1ccc(S(=O)(=O)N2CCOCC2)cc1	0.8	1.1	9	-10	22	4
Cc1ccc(SC(C)C(=O)NCC(C)C)cc1 (configuration not stated)	0.7	0.7	13	35	29	4
O=C(CNC(=O)c1ccco1)NCCCc1ccccc1	0.8	0.5	6	47	20	6
SMILES	CYP2C9 activ	CYP2C19 activ	PostGolgi ctrl	CYP2C19 inhib	CYP2C9 inhib	PostGolgi yeast
CN(NC(=O)c1ccc(Cl)cc1)c1nc(-c2ccccc2)nnc1C(F)(F)F	0.9	0.7	19	26	14	2
CC(Oc1ccc(Cl)cc1Cl)C(=O)Nc1ccc(S(=O)(=O)Nc2cnc3ccccc3n2)cc1 (configuration not stated)	0	0.9	49*	14	100*	57*
N#Cc1ccc(-c2cccnc2)nc1SCC(=O)Nc1sc2c(c1C#N)CCC2	1	0.7	9	30	-2	-1
O=C1CC(c2ccccc2)Cc2nc3nc(C(F)(F)F)nn3cc21 (configuration not stated)	0.4	0.5	1	49	62*	-1
Cc1ccc(C(=O)NCc2ccc(Cl)c(Cl)c2)o1	0.7	0.2	4	84*	35	3
Cc1oc2c(CN3CCCC3)c(O)ccc2c(=O)c1-c1ccc(Cl)cc1	0.9	1	16	4	7	5
CC(C)NS(=O)(=O)c1ccc(CCC(=O)NCc2cccnc2)cc1	0.8	0.9	3	8	24	0
Clc1ccc(Cn2c(-c3cccnc3Cl)nc3ccccc32)cc1	0.4	0.2	18	82*	65*	7
Cc1cc(NC(=O)Nc2ccc(F)c(Cl)c2)no1	0.8	0.8	16	19	18	2
COC(=O)COc1ccc(S(=O)(=O)Nc2cc(OC)ccc2OC)cc1	1.9	0	5	99*	-86	5
COc1cccc(-c2csc(N3CCN(C(=S)Nc4ccccc4OC)CC3)n2)c1	1.1	0.3	13	70*	-6	-4
COc1ccc2[nH]c(=S)[nH]c2c1	0.9	0.9	23	5	5	-8
CC(C)N1C(=O)CC2(CC[N+](C)(CCOC(=O)C(c3ccccc3)c3ccccc3)CC2)C1=O (configuration not stated)	1.1	0.9	-7	11	-5	-5
CCCCCNc1nc(N2CCCC2)c2c(c1C#N)CCN(C)C2	0.7	0.7	13	29	30	-8
Cc1oc2ccc(OCc3ccc(F)cc3)cc2c1C(=O)O	0.9	1.1	18	-5	14	20
CCOC(=O)c1c(Nc2ccccc2)sc(/C=C2\C=Nc3ccccc32)c1O	0.3	0.7	3	32	73*	21
COCCn1c(SCC(=O)Nc2ncc(Cl)c(C)c2Cl)nc2ccccc21	0.5	0.1	9	93*	47	13
CCOC(=O)C(=CNc1cc(C)nn1-c1ccc(Cl)cc1)C(=O)OCC	0.2	0.3	40*	71*	77*	2
CCOC(=O)c1cc(-c2ccccc2)sc1NC(=O)CC(C)C	0.9	0.7	-1	26	8	11
O=C(Nc1ccc(OC(=O)c2cccs2)cc1)c1ccco1	1.2	0.9	7	7	-18	-9
COc1ccc(NC(=O)c2ccco2)cc1NC(=O)c1c(F)c(F)c(OC)c(F)c1F	1	1	4	-2	3	-7
CN(CC(=O)NCCC1=CCCCC1)S(=O)(=O)c1ccc2c(c1)c(=O)n(C)c(=O)n2C	1.5	0.7	1	26	-54	0

Compound activity as filed in PubChem.
